In PubChem BioAssay (NCATS):
Inconclusive results are not listed. Values without a mark were called inactive. The source made the active and inactive calls. Calls come from the whole dose curve; as a rule, active = well fitted inhibition curve with a large enough effect; inconclusive = small, poorly fitted or top-dose-only effect, or effect the other way; inactive = no such curve, though single readings can be large or run the other way.

Experiment: Quantitative high throughput screen for delayed death inhibitors of the malarial parasite plastid, 96 hour incubation (AID 488745); note: nearly all actives have a fitted effect of over 70% in size
Settings: Plasmodium falciparum growth; series mostly up to 28.7 µM; activity change, negative = inhibition: at the top concentration
Description: NIH Molecular Libraries Probe Production Network [MLPCN]
NIH Chemical Genomics Center [NCGC]
Assay Provider: David Fidock and Eric Ekland, Columbia University
The goal of this screen is to discover new antimalarial compounds that act by inhibiting the development of the apicoplast in the malarial parasite Plasmodium falciparum. The biochemical processes that make this organelle essential for erythrocytic stage parasites are not well understood. However, antibiotics such as azithromycin and tetracycline, which target the apicoplast translational machinery, have a potent antimalarial effect.
We have developed a cell-based assay that measures parasite growth based on the expression of an integrated copy of a firefly luciferase reporter. To detect small molecules that cause this 'delayed death' phenotype, erythrocytes infected with the luciferase-expressing parasites were incubated with compounds for either one or two generations, corresponding to 48 and 96 hours, respectively. Compounds that inhibit parasite growth in the second generation, but not the first, should be enriched in antimalarials that target the apicoplast. Growth inhibition is detected by a decrease in luciferase activity
Four microliters of culture medium (RPMI 1640 with 0.5% w/v Albumax (GIBCO), 24 mM sodium bicarbonate and 10 ug/mL gentamycin) were dispensed by a Multi-drop Combi into white solid 1536-well plates (Grenier) and 23 nL compound was added by a pin tool. Four microliters of infected erythrocytes (2% hematocrit, 0.1% parasitemia final concentration) in culture medium were dispensed and the plates incubated for 96 hours at 37 C in 5% CO2. Two microliters of luciferase detection reagent was added and luminescence was detected by a ViewLux (PerkinElmer) reader
% is set by controls: 0 for no effect and ±100 for the full control effect; potency is the fitted concentration of half-maximal effect.

| Compound | activity change, negative = inhibition | Potency |
| --- | --- | --- |
| CC(C)C(=O)c1c(C(C)C)nn2ccccc12 | 0.638% |  |
| CNCC(O)c1ccc(O)c(O)c1 (stereo not drawn) | 21.2% |  |
| CC(C)(C(=O)O)c1ccc(C(O)CCCN2CCC(C(O)(c3ccccc3)c3ccccc3)CC2)cc1 (stereo not drawn) | -5.47% |  |
| CC(=O)OCC(=O)[C@@]1(O)CC[C@H]2[C@@H]3CCC4=CC(=O)CC[C@]4(C)[C@H]3C(=O)C[C@@]21C | -4.64% |  |
| C=Cc1c(C)c2cc3[nH]c(cc4nc(cc5nc(cc1[nH]2)C(C)=C5CCC(=O)O)C(CCC(=O)O)=C4C)c(C)c3C=C | 7.59% |  |
| CCCn1cnc2c1c(=O)n(CCCCC(C)=O)c(=O)n2C | 3.29% |  |
| CCN(CC)CCCC(C)Nc1c2ccc(Cl)cc2nc2ccc(OC)cc12 (stereo not drawn) |  | 11.7 nM (active) |
| CNCCCC1c2ccccc2C=Cc2ccccc21 | -90.4% |  |
| Nc1cc(=O)[nH]c(N)n1 | -10.5% |  |
| CN(C)CC[C@@H](c1ccc(Cl)cc1)c1ccccn1 | 7.85% |  |
| CN(C)CCCN1c2ccccc2CCc2ccccc21 | -17.3% |  |
| COc1ccc(Cl)cc1C(=O)NCCc1ccc(S(=O)(=O)NC(=O)NC2CCCCC2)cc1 | 11.8% |  |
| CC[C@H]1CN2CCc3cc(OC)c(OC)cc3[C@@H]2C[C@@H]1C[C@H]1NCCc2cc(OC)c(OC)cc21 |  | 92.8 nM (active) |
| CC(C)NC[C@H](O)c1ccc(O)c(O)c1 |  | inactive |
| CC1=C(CC(=O)O)c2cc(F)ccc2/C1=C\c1ccc(S(C)=O)cc1 (stereo not drawn) | -14.8% |  |
| NC(N)=NCCC[C@H](N)C(=O)O | -1.59% |  |
| C#CCN(C)Cc1ccccc1 | 1.78% |  |
| CCN(CC)CCOC(=O)C1(C2CCCCC2)CCCCC1 | 11.5% |  |
| N=c1c[n+](N2CCOCC2)[n-]o1 | -7.07% |  |
| NC1CCN(c2cccc(Cl)n2)CC1 | 12.6% |  |
| CN(C)CCC=C1c2ccccc2CCc2ccccc21 | -26.9% |  |
| CN(C)CCOC(C)(c1ccccc1)c1ccccn1 (stereo not drawn) | -22.1% |  |
| OCCN1CCN(CCCN2c3ccccc3Sc3ccc(Cl)cc32)CC1 |  | 5220 nM (active) |
| C[C@H]1O[C@@H](n2cc(F)c(=O)[nH]c2=O)[C@H](O)[C@@H]1O | 1.63% |  |
| CC(C)(C)c1onc(OCP(=O)(O)O)c1CC(N)C(=O)O (stereo not drawn) | -2.5% |  |
| CNC(=O)Oc1ccc2c(c1)[C@]1(C)CCN(C)[C@@H]1N2C | -92.4% |  |
| CCN(CC)CCNC(=O)c1cc(Cl)c(N)cc1OC | -8.51% |  |
| CN1CCN(C2Cc3ccccc3Sc3ccc(Cl)cc32)CC1 (stereo not drawn) | 19.6% |  |
